Data as given in PubChem BioAssay (Tox21).
Inconclusive results are not listed. Calls of active or inactive are those of the source. Unless noted, the call rests on the fitted dose curve; in most records, active means well fitted curve in the direction sought with a large enough effect in the repeat runs; inconclusive means weak or mixed curves; inactive means no such curve, though single readings can be large; an effect the other way counts as inactive or inconclusive.

Experiments:
[1] = qHTS assay for small molecule agonists of the p53 signaling pathway (AID 651631; calls by dose curve; further: nearly all actives have a fitted effect of over 15% in size); conditions: HCT-116 p53RE-bla reporter, beta-lactamase FRET ratio, 16 h; series mostly up to 73.3 µM
In short: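 HCT-116 cells carrying a stable p53 response element–beta-lactamase reporter were plated, rested 5 h at 37 °C, then exposed to compound in DMSO for 16 h at 37 °C; reporter activity was read as FRET substrate fluorescence after 2 h at room temperature.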

[2] = qHTS assay for small molecules that induce genotoxicity in human embryonic kidney cells expressing luciferase-tagged ATAD5 (AID 651632); conditions: HEK293T ATAD5-luciferase induction, 16 h; series mostly up to 83.3 µM; further: nearly all actives have a fitted effect of over 15% in size
In short: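 Cells were seeded at 2,000 per well, dosed with compound, and incubated 16 hr at 37C in 5% CO2. Luciferase activity was then quantified after a 30 min room-temperature incubation with Amplite.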

[3] = qHTS assay for small molecule agonists of the p53 signaling pathway - cell viability (AID 651633; calls by dose curve; further: nearly all actives have a fitted effect of over 30% in size); conditions: p53RE-bla HCT-116 viability, ATP luminescence, 16 h; series mostly up to 83.3 µM
In short: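 p53RE-bla cells were treated with compound for 16 hours at 37 C. Cytotoxicity was then measured as CellTiter-Glo luminescence after 30 min at room temperature.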

[4] = qHTS assay for small molecules that induce genotoxicity in human embryonic kidney cells expressing luciferase-tagged ATAD5 - cell viability (AID 651634; calls by dose curve; further: nearly all actives have a fitted effect of over 25% in size); conditions: HEK293T ATAD5-luc cells viability, CellTiter-Fluor, 15.5 h; series mostly up to 83.3 µM
In short: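 Cells (HEK293T, luciferase-tagged ATAD5) are seeded at 2,000 per well, dosed with compound or DMSO vehicle, and incubated 15.5 hr at 37C and 5% CO2. CellTiter-Fluor is added for 30 min before fluorescence is measured.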

[5] = qHTS assay for small molecule disruptors of the mitochondrial membrane potential - cell viability (AID 720634; calls by dose curve;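 further: human HepG2 liver cancer cells; nearly all actives have a fitted effect of over 20% in size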); conditions: HepG2 viability, ATP luminescence (CellTiter-Glo), 1 h; series mostly up to 83.2 µM
In short: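 Cytotoxicity was measured by ATP quantitation in HepG2 wells that had first been treated with compound for 1 hr and stained with m-MPI dye; CellTiter-Glo incubation was 30 min at room temperature.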

[6] = qHTS assay for small molecule disruptors of the mitochondrial membrane potential (AID 720635); conditions: HepG2 mitochondrial membrane potential, Mito-MPS dye ratio; series mostly up to 83.2 µM; further: potency means the concentration at half of the fitted maximal effect
In short: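 HepG2 cells exposed to compound 1 hr at 37C, then Mito-MPS dye 30 min. Ratio read of aggregate (540/590 nm) versus monomer (490/535 nm) fluorescence.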

[7] = qHTS assay to test for compound auto fluorescence at 590 nm (red) in HepG2 cells (AID 720674); conditions: HepG2 autofluorescence, red 540/590 nm, 1 h; series mostly up to 91.3 µM
In short: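 Fluorescence at 590 nm emission following 540 nm excitation was recorded from HepG2 wells one hour after compound transfer, with DMSO-only wells as vehicle and Rose Bengal sodium equivalency as the scale.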

[8] = qHTS assay to test for compound auto fluorescence at 535 nm (green) in HepG2 cells (AID 720675); conditions: green autofluorescence 485/535 nm, 1 h; series mostly up to 91.3 µM
[9] = qHTS assay to test for compound auto fluorescence at 460 nm (blue) in HEK293 cells (AID 720678); conditions: blue autofluorescence 405/460 nm; series mostly up to 91.3 µM
In short: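 Measured: blue fluorescence (Ex 405/Em 460 nm) of compound-treated HEK293 cells, incubated overnight at 37C with 5% CO2 and scaled to triamterene equivalents.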

[10] = qHTS assay to test for compound auto fluorescence at 535 nm (green) in HEK293 cells (AID 720680); conditions: green autofluorescence 485/535 nm; series mostly up to 91.3 µM
[11] = qHTS assay to test for compound auto fluorescence at 460 nm (blue) in HEK293 cell free culture (AID 720681); conditions: cell-free medium, autofluorescence 405/460 nm (blue); series mostly up to 91.3 µM
In short: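 Compounds were added to cell-free DMEM with 10% FBS and fluorescence read directly. The blue channel used 405 nm excitation and 460 nm emission, with triamterene as the reference fluorophore.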

[12] = qHTS assay to test for compound auto fluorescence at 535 nm (green) in HEK293 cell free culture (AID 720682); conditions: cell-free medium, green autofluorescence 485/535 nm, stronger effect = higher value; series mostly up to 91.3 µM
In short: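 Read-out: 485/535 nm fluorescence intensity, calibrated against fluorescein. Medium only (DMEM + 10% FBS, no cells); test compound or DMSO vehicle added by pintool before plate reading.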

[13] = qHTS assay to test for compound auto fluorescence at 590 nm (red) in HEK293 cell free culture (AID 720683); conditions: cell-free medium autofluorescence, Ex540/Em590 red; series mostly up to 91.3 µM
In short: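 Cell-free wells of DMEM with 10% FBS received compound, and intrinsic fluorescence was read at excitation/emission 540/590 nm. Values expressed as equivalence to Rose Bengal sodium.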

[14] = qHTS assay to test for compound auto fluorescence at 590 nm (red) in HepG2 cell free culture (AID 720684); conditions: cell-free medium autofluorescence, red 540/590 nm; series mostly up to 91.3 µM
In short: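 Auto fluorescence equivalency versus Rose Bengal sodium, red channel Ex/Em 540/590 nm; compounds in cell-free MEM/10% FBS; DMSO vehicle control.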

[15] = qHTS assay to test for compound auto fluorescence at 460 nm (blue) in HepG2 cell free culture (AID 720685); conditions: Cell-free culture medium, blue autofluorescence 405/460 nm; series mostly up to 91.3 µM
In short: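 Cell-free plates of MEM plus 10% FBS received 23 nL compound or DMSO vehicle; blue-channel (405/460 nm) intensity scored against triamterene as reference fluorophore.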

[16] = qHTS assay to test for compound auto fluorescence at 535 nm (green) in HepG2 cell free culture (AID 720686); conditions: Cell-free medium, green autofluorescence 485/535 nm; series mostly up to 91.3 µM
[17] = qHTS assay to test for compound auto fluorescence at 460 nm (blue) in HepG2 cells (AID 720687); conditions: autofluorescence 405/460 nm, 1 h; series mostly up to 91.3 µM
In short: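 HepG2 cells in MEM with 10% FBS, attached overnight at 37 C, were exposed to compound or DMSO for 1 hr at 37 C, 5% CO2. Blue fluorescence was read at 405/460 nm, with triamterene as reference fluorophore.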

[18] = target: Glucocorticoid receptor (Homo sapiens) (UniProt P04150); test: qHTS assay to identify small molecule agonists of the glucocorticoid receptor (GR) signaling pathway (AID 720691; active means well fitted activation curve with a large enough effect in the signal ratio in the repeat runs, not every such curve was filed as active; the % refers to the signal ratio); conditions: GR-bla HeLa, beta-lactamase reporter ratio, 18 h; series mostly up to 62.4 µM
In short: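 Steps: seed GR-bla HeLa cells, incubate 4 h at 37 C/5% CO2; pin-transfer DMSO-dissolved compounds; incubate 18 h at 37 C; add LiveBLAzer B/G FRET substrate; after 2 h at room temperature, measure fluorescence.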

[19] = target: Glucocorticoid receptor (Homo sapiens) (UniProt P04150); test: qHTS assay to identify small molecule antagonists of the glucocorticoid receptor (GR) signaling pathway (AID 720692; active means well fitted inhibition curve with a large enough effect in the signal ratio in the repeat runs, not every such curve was filed as active; the % refers to the signal ratio); conditions: GR-bla HeLa, beta-lactamase FRET ratio, dexamethasone-stimulated, 18 h; series mostly up to 58.5 µM
In short: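 Antagonism was scored as loss of dexamethasone-driven (5 nM final) reporter signal in HeLa cells bearing a glucocorticoid response element–beta-lactamase construct, after 18 h compound exposure at 37 C and 2 h FRET substrate loading.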

[20] = qHTS assay to test for compound auto fluorescence at 590 nm (red) in HEK293 cells (AID 720679); conditions: red autofluorescence 540/590 nm; series mostly up to 91.3 µM
In short: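 Using HEK293 cells at 2,000 per well, the screen added 23 nL of each compound after cell attachment and incubated overnight (37C, 5% CO2). The plate reader then captured red-label fluorescence, Ex/Em 540/590nm.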
On the % scale 0 is the no-effect control and ±100 the full control effect.

Glucocorticoid receptor (Homo sapiens), sequence (P04150 whole entry, looked up): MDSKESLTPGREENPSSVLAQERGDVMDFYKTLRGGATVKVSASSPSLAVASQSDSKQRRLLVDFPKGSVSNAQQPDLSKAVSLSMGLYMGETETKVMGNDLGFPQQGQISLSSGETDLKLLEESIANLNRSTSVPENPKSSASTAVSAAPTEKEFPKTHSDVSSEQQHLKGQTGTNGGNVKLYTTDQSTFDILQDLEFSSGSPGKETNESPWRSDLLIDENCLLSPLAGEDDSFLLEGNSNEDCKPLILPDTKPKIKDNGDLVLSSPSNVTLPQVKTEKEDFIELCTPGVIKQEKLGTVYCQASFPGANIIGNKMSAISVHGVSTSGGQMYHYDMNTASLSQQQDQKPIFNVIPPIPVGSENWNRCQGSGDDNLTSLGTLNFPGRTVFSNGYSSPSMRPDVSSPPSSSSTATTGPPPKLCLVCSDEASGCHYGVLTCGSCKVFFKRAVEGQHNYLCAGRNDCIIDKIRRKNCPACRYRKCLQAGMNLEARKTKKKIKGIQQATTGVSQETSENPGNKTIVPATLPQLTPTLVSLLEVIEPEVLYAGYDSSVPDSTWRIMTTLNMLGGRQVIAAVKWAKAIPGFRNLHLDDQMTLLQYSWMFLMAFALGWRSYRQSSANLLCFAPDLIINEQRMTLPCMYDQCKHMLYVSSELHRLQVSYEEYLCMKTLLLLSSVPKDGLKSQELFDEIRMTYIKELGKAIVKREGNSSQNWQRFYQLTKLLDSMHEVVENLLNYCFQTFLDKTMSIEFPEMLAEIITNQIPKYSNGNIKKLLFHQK

Cc1cc(S(=O)(=O)O)c(N)cc1Cl
inactive: Potency [1] | Potency [2] | Potency [3] | Potency [4] | Potency [5] | Potency [6] | outcome [7] | outcome [8] | outcome [9] | outcome [10] | outcome [11] | outcome [12] | outcome [13] | outcome [14] | outcome [15] | outcome [16] | outcome [17] | Potency [18] | Potency [19]

CC1(C)O[C@@H]2C[C@H]3[C@@H]4CCC5=CC(=O)CC[C@]5(C)[C@@]4(F)[C@@H](O)C[C@]3(C)[C@]2(C(=O)CCl)O1
inactive: Potency [1] | Potency [2] | Potency [3] | Potency [4] | Potency [5] | fluorescence, relative to Rose Bengal [7] -0.0973% [at 18.6 µM] | fluorescence, % of fluorescein control [8] -0.093% [at 18.6 µM] | fluorescence, % of triamterene [9] -0.0183% [at 18.6 µM] | fluorescence, % of fluorescent control [20] -0.0534% [at 18.6 µM] | fluorescence, % of fluorescein [10] -0.0811% [at 18.6 µM] | fluorescence, % of fluorescent control [11] -0.106% [at 18.6 µM] | activity change [12] 0.0954% [at 18.6 µM] | fluorescence, % of fluorescent control [13] -0.0463% [at 18.6 µM] | fluorescence, % of Rose Bengal [14] 0.173% [at 18.6 µM] | fluorescence, % of fluorescein control [16] 0.0501% [at 18.6 µM] | fluorescence, % of fluorescent control [17] -0.0673% [at 18.6 µM]
active: Potency [6] 8.04 µM

CCN(CC)C(=O)N(CC)CC
inactive: Potency [1] | Potency [2] | Potency [3] | Potency [4] | Potency [5] | Potency [6] | outcome [7] | outcome [8] | outcome [9] | outcome [20] | outcome [10] | outcome [11] | outcome [12] | outcome [13] | outcome [14] | outcome [15] | outcome [16] | Potency [18] | Potency [19]

Cc1ccccc1C(=O)Nc1ccc(C(=O)N2CCCC(O)c3cc(Cl)ccc32)c(C)c1 (configuration not stated)
inactive: Potency [1] | Potency [2] | Potency [3] | Potency [4] | Potency [5] | outcome [8] | outcome [9] | outcome [20] | outcome [10] | outcome [11] | outcome [12] | outcome [13] | outcome [14] | outcome [15] | outcome [16]
active: Potency [6] 10.6 µM

CCC(=O)O[C@]1(C(=O)SCF)[C@H](C)C[C@H]2[C@@H]3C[C@H](F)C4=CC(=O)C=C[C@]4(C)[C@@]3(F)[C@@H](O)C[C@@]21C
inactive: Potency [1] | Potency [2] | Potency [3] | Potency [4] | Potency [5] | fluorescence, relative to Rose Bengal [7] -0.521% [at 18.6 µM] | fluorescence, % of fluorescein control [8] 0.0108% [at 18.6 µM] | fluorescence, % of triamterene [9] 0.0153% [at 18.6 µM] | fluorescence, % of fluorescent control [20] -0.0536% [at 18.6 µM] | fluorescence, % of fluorescein [10] 0.0173% [at 18.6 µM] | fluorescence, % of fluorescent control [11] 0.0707% [at 18.6 µM] | activity change [12] 0.0558% [at 18.6 µM] | fluorescence, % of fluorescent control [13] -0.193% [at 18.6 µM] | fluorescence, % of Rose Bengal [14] 0.622% [at 18.6 µM] | fluorescence, % of fluorescein control [16] 0.0971% [at 18.6 µM]
active: Potency [6] 7.17 µM

COc1ccccc1N1CCN(CCCNc2cc(=O)n(C)c(=O)n2C)CC1
inactive: Potency [1] | Potency [2] | Potency [3] | Potency [4] | Potency [5] | Potency [6] | outcome [7] | outcome [8] | outcome [9] | outcome [20] | outcome [10] | outcome [11] | outcome [12] | outcome [13] | outcome [14] | outcome [15] | outcome [16]

CC(C)CCCCCCc1ccc(OCCOCCO)cc1
inactive: Potency [1] | Potency [2] | Potency [3] | Potency [4] | Potency [5] | Potency [6] | outcome [7] | outcome [8] | outcome [9] | outcome [20] | outcome [10] | outcome [11] | outcome [12] | outcome [13] | outcome [14] | outcome [15] | outcome [16] | outcome [17]
